# Results from PubChem BioAssay.
# Active and inactive are the calls of the source. Rule as the data show it: active = inhibition above about 30%; inactive = the rest.
# System: transactivating tegument protein VP16 (Human herpesvirus 1), Gal4-VP16 luciferase reporter
# Test: VP16 transactivation inhibitors, counter-screen for SRC3 inhibitor project, cell-based, luminescence, high throughput (AID 588794)
# Details: mammalian cells, VP16-driven luciferase reporter luminescence; at 3.6 µM; stronger effect = higher value
row,Structure (SMILES),inhibition
1,CN1CCN(S(=O)(=O)c2cccc(C(=O)N(C)CC(=O)Nc3ccc(Cl)c(Cl)c3)c2)CC1,17.9% (inactive)
2,C=CCc1cc(C(=O)N2CCCCC2)ccc1O,19.9% (inactive)
3,CC(=O)c1c(C)n(-c2ccc(Br)cc2)c2ccc(O)cc12,30.8% (active)
4,COc1ccc(CNC(=O)c2ccc(Cl)c(S(=O)(=O)N3CCOCC3)c2)cc1OC,27.5% (inactive)
5,C/C(=N\NC(N)=S)C1C2C3CC4C5CC(C42)C1C53 (stereo not given),30% (active)
6,COc1ccc(-n2nc(C(=O)NCC(=O)NCC3COc4ccccc4O3)c3ccccc3c2=O)cc1OC (stereo not given),-7.63% (inactive)
7,Brc1ccc(N=Nc2ccc3ccccc3n2)cc1,33.7% (active)
8,NCCCn1c(C(=O)c2cc(Cl)c(N)c(Cl)c2)c2ccc([N+](=O)[O-])cc2[n+]1[O-],9.54% (inactive)
9,S=C(N/N=C/c1ccc2ncccc2c1)Nc1cccnc1,-17.5% (inactive)
10,CCCCc1c(O)nc(SCC(=O)NCC2CCCO2)[nH]c1=O (stereo not given),6.46% (inactive)
11,COc1ccc(/C(C)=N/NC(=O)c2cccc(S(=O)(=O)N3CCCC3)c2)c(O)c1,63.5% (active)
12,O=C(Nc1ccn(Cc2ccccc2F)n1)c1ccc(COc2ccccc2Cl)cc1,22.1% (inactive)
13,CC(=O)Nc1ccc(S(=O)(=O)NCCSCc2ccccc2Cl)cc1,17.1% (inactive)
14,CCOC(=O)c1c(NC(=S)N2CCN(C)CC2)sc2c1CCN(C(=O)OCC)C2,40.1% (active)
15,CSCc1cc(N(C)c2ccccc2)nc(-c2ccccn2)n1,-1.49% (inactive)
16,CC1CCCCC12NC(=O)N(CC(=O)N1CCN(Cc3ccc(C#N)cc3)CC1)C2=O (stereo not given),6.63% (inactive)
17,S=c1[nH]nc(C2CCCCC2)n1/N=C/c1ccco1,-11.2% (inactive)
18,CCN(CC)c1ccc(/C=N/NC(=O)c2ccc3nc[nH]c3c2)c(O)c1,50.6% (active)
19,Cc1nccc(-c2ccc(-n3cnc4ccccc43)cc2)n1,12.4% (inactive)
20,COc1ccc2nc(C)cc(SCC(=O)N/N=C/c3ccc(O)cc3O)c2c1,18.7% (inactive)

row,Structure (SMILES),inhibition
1,COc1ccc2nc(NC(=O)C3CCN(S(=O)(=O)c4cccs4)CC3)sc2c1,15.2% (inactive)
2,COc1ccc(OC)c(C2C3=C(CCCC3=O)NC3=C2C(=O)CCC3)c1,-6.31% (inactive)
3,CCN1CCN(c2cc(C)c3cc(NC(=S)N4CCCC(C)C4)ccc3n2)CC1 (stereo not given),31.4% (active)
4,COc1ccc(C(CNC(=O)C(C)(C)Oc2ccc(Cl)cc2)N2CCCCC2)cc1 (stereo not given),2.63% (inactive)
5,CC(C)C(=O)N1CCN(c2ccc(NC(=O)COc3ccccc3[N+](=O)[O-])cc2)CC1,28.6% (inactive)
6,CCC(C)c1ccc(NC(=S)N2CCN(C(=O)C3CCCO3)CC2)cc1 (stereo not given),-1.88% (inactive)
7,O=C1N=c2ccccc2=C1c1sc(=O)[nH]c1O,2.71% (inactive)
8,O=C(NCc1ccccc1)c1c(Cl)nc(Cl)c(Cl)c1Cl,21.9% (inactive)
9,Cc1cc(C(C)(C)C)cc(C)c1Cn1c2[n+](c3ccc(C(F)(F)F)cc31)CCCCC2,21.3% (inactive)
10,COc1ccc(NC(=O)c2ccc(-c3ccccc3)cc2)cc1S(=O)(=O)N1CCOCC1,34.6% (active)
11,O=C(Nc1cccc2ccccc12)OC1C=CS(=O)(=O)C1 (stereo not given),15.6% (inactive)
12,COc1cc(/C=C(/C(=O)c2cccs2)c2nc3ccccc3[nH]2)cc(OC)c1O,12.1% (inactive)
13,COc1ccc(C(=O)Nc2c(-c3cccs3)c(=O)c3ccccc3n2C)cc1,7.07% (inactive)
14,Cc1cc(Br)ccc1NC(=O)c1cnc(N2CCN(c3ccccn3)CC2)c2ccccc12,15.2% (inactive)
15,COc1ccc(NC(=O)c2sc(=O)n(Cc3ccccc3C#N)c2C)cc1OC,31.8% (active)
16,COc1ccc(-c2nc(CSCC(=O)NCc3ccco3)c(C)o2)cc1,-11.2% (inactive)
17,COc1ccc(Cl)cc1NC(=O)CN(C)CC(=O)Nc1c(C)n(C)n(-c2ccccc2)c1=O,4.85% (inactive)
18,CC(C)(C)c1cc(C(=O)N/N=C/c2ccccc2O)n(-c2ccccc2)n1,40.6% (active)
19,COc1ccc(NC(=O)C2CCN(S(=O)(=O)c3ccc4c(c3)CC(C)N4C(C)=O)CC2)cc1OC (stereo not given),5.82% (inactive)
20,O=C(N/N=C/c1c(O)ccc2ccccc12)c1ccc(Br)o1,43.2% (active)
